The list is not random: actives were taken first. Their share in the collection is about 19%.
SARS PLpro yeast = inhibitors of SARS-CoV papain-like protease in yeast; S. cerevisiae expressing SARS-CoV PLpro, growth rescue; Potency, µM (highest dose often 32.9 µM), usual class: activators; actives 0.19% (n = 330,000); AID 485353; calls by dose curve; note: nearly all actives have a fitted effect of over 55% in size
Shiga inhibitor = inhibitors of Shiga toxin in Vero cells. Vero cells, Shiga toxin protein synthesis inhibition reporter. actives 9.2% (n = 290,000). AID 2315. inhibition, % at 38.7 µM; in the data active = inhibition mostly above about 28%, no sharp cut-off; inactive = mostly below about 43%
AMA1-RON2 inh = disrupts binding of P. falciparum AMA1 to RON2. AlphaScreen AMA1-biotinylated RON2 peptide binding. actives 0.2% (n = 360,000). Potency, µM (top dose mostly 58.2 µM), usual class: inhibitors. AID 720542; note: nearly all actives have a fitted effect of over 45% in size
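AMA1 (3D7) with his tag at 25 nM final met compounds first, then biotinylated RON2 peptide at 25 nM; detection used donor plus acceptor beads, 10 µg/mL apiece, read by AlphaScreen after 30 min at room temperature.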
Cycloheximide cs = counter-screen for Shiga toxin inhibitors: cycloheximide protein synthesis inhibition; cell reporter, cycloheximide protein synthesis inhibition counterscreen; max response, %; actives 12% (n = 300,000); AID 2314; in the data active = max response mostly above about 13%, no sharp cut-off; inactive = mostly below about 14%; note: read at 38.3 µM for the half of the compounds with a filed dose
Pf growth 48h = inhibits P. falciparum growth in the first generation, 48 h; P. falciparum luciferase growth in erythrocytes, 48 h; Potency, µM (titrated, usually from 28.7 µM), actives largely listed as inhibitors; actives 5.9% (n = 310,000); AID 504832
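Firefly luciferase activity from engineered P. falciparum reports growth; inhibitors lower the luminescent signal. Cultures contained 2% hematocrit erythrocytes at 0.1% final parasitemia.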
Pf growth 96h = P. falciparum growth inhibition at 96 hours | P. falciparum luciferase reporter growth, 96 h | Potency, µM (titrated, usually from 28.7 µM), hits mostly inhibitors | actives 6.9% (n = 320,000)
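Infected RBCs, 2% Hct / 0.05% parasitemia final; luciferase-reporter P. falciparum; cpd 96 h, 37 C, 5% CO2; luciferase detection reagent; luminescence.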
Numbers stand for hits; [ ] = dose if it differs, or a comment. Unless noted, calls come from the whole dose curve; as a rule, active = well fitted curve in the direction sought with a large enough effect; inconclusive = small, poorly fitted or top-dose-only effect, or another doubt; inactive = no such curve, though single readings can be large; an effect the other way counts as inactive or inconclusive.

How did Oc1c(Br)cc(/C=N/Nc2nncc3ccccc23)cc1Br do in these assays?
SARS PLpro yeast: inactive; Shiga inhibitor: inactive; AMA1-RON2 inh: inactive; Cycloheximide cs: 30; Pf growth 48h: inactive; Pf growth 96h: inactive

What do the screens show for `CCOc1ccc(/C=C/C(=O)CCC(=O)O)cc1`?
SARS PLpro yeast: inactive; Shiga inhibitor: 74; AMA1-RON2 inh: inactive; Cycloheximide cs: 54; Pf growth 48h: inactive; Pf growth 96h: inactive

How did COC(=O)c1sc(NC(=O)C2CCCO2)c(C(=O)OC)c1C (configuration not stated) do in these assays?
SARS PLpro yeast: inactive; Shiga inhibitor: inactive; AMA1-RON2 inh: inactive; Cycloheximide cs: inactive; Pf growth 48h: inconclusive; Pf growth 96h: inconclusive

What do the screens show for `CCN(CC(=O)NCc1ccc(F)cc1)C(=O)/C=C/c1ccc(S(=O)(=O)N(CC)CC)cc1`?
SARS PLpro yeast: inactive; Shiga inhibitor: inactive; AMA1-RON2 inh: inactive; Cycloheximide cs: inactive; Pf growth 48h: inconclusive; Pf growth 96h: inactive

What do the screens show for `Cc1cccc(NC(=O)Cc2noc3ccccc23)c1`?
SARS PLpro yeast: inactive; Shiga inhibitor: 74; AMA1-RON2 inh: inactive; Cycloheximide cs: 48; Pf growth 48h: inactive; Pf growth 96h: inactive

Results for CCOc1ccc(CCNC(=O)C(CCC(N)=O)NC(=O)OCc2ccccc2)cc1OCC (configuration not stated) ?
SARS PLpro yeast: inactive; Shiga inhibitor: inactive; AMA1-RON2 inh: inactive; Cycloheximide cs: inactive; Pf growth 48h: inconclusive; Pf growth 96h: inactive

How did COc1ccc(Nc2cc(C)nc3ncnn23)cc1 do in these assays?
AMA1-RON2 inh: inactive

What do the screens show for `Cc1c(CC(=O)NCC(C)C)c(=O)oc2cc3c(cc12)CCC(C)(C)O3`?
SARS PLpro yeast: inactive; Shiga inhibitor: 40.6; AMA1-RON2 inh: inactive; Cycloheximide cs: 23.0; Pf growth 48h: inconclusive; Pf growth 96h: inactive

What do the screens show for `CCn1c(SCC(=O)Nc2nc3c(s2)CCCC3)nnc1-c1ccccc1`?
SARS PLpro yeast: inactive; Shiga inhibitor: inactive; AMA1-RON2 inh: inactive; Cycloheximide cs: inactive; Pf growth 48h: 2.08µM; Pf growth 96h: inactive

How did O=C(Nc1ccc(SC(F)F)cc1)c1ccc2c(=O)n3c(nc2c1)CCC3 do in these assays?
SARS PLpro yeast: inactive; AMA1-RON2 inh: inactive; Pf growth 48h: inactive; Pf growth 96h: inactive

What do the screens show for `CCOC(=O)[C@@H]1[C@H]2COc3cc(OC)ccc3[C@@H]2N2C(=O)N(c3ccccc3)C(=O)[C@@]12C`?
SARS PLpro yeast: inactive; AMA1-RON2 inh: inactive

Results for NC(=O)NCCCC(=O)OCC(=O)c1ccc2ccccc2c1 ?
SARS PLpro yeast: inactive; Shiga inhibitor: inactive; AMA1-RON2 inh: inactive; Cycloheximide cs: 21; Pf growth 48h: inactive; Pf growth 96h: inactive

Results for Cc1cc(=O)[nH]c(-n2nc(C)c(Oc3ccccc3O)c2C)n1 ?
SARS PLpro yeast: inactive; Shiga inhibitor: inactive; AMA1-RON2 inh: inactive; Cycloheximide cs: inactive; Pf growth 48h: inconclusive; Pf growth 96h: inactive

Results for COc1ccc(NC(=S)Nc2ccccn2)c(OC)c1 ?
SARS PLpro yeast: inactive; Shiga inhibitor: 120; AMA1-RON2 inh: inactive; Cycloheximide cs: 35; Pf growth 48h: inactive; Pf growth 96h: inactive

What do the screens show for `NC(=O)CSc1ncc(-c2ccc([N+](=O)[O-])cc2)[nH]1`?
SARS PLpro yeast: inactive; Shiga inhibitor: inactive; AMA1-RON2 inh: inactive; Cycloheximide cs: inactive; Pf growth 48h: inactive; Pf growth 96h: inactive

Results for O=C(C1=C(O)C(=O)N(CCN2CCOCC2)C1c1cccnc1)c1cc2ccccc2o1 (configuration not stated) ?
SARS PLpro yeast: inactive; Shiga inhibitor: inactive; AMA1-RON2 inh: inactive; Cycloheximide cs: inactive; Pf growth 48h: inactive

What do the screens show for `CCOC(=O)c1c(S(=O)(=O)N(C)C2CCCCC2)c(C)n(C)c1C`?
SARS PLpro yeast: inactive; Shiga inhibitor: inactive; AMA1-RON2 inh: inactive; Cycloheximide cs: inactive; Pf growth 48h: inactive; Pf growth 96h: inconclusive

How did O=C(CC[C@H]1O[C@@H](n2ccc(=O)[nH]c2=O)[C@H](O)[C@@H]1O)NCC1CCCO1 (some centres not stated) do in these assays?
AMA1-RON2 inh: inactive

How did Oc1ccccc1CN(Cc1ccco1)CC(O)COCc1ccc(Cl)cc1 (configuration not stated) do in these assays?
SARS PLpro yeast: inactive; Shiga inhibitor: inactive; AMA1-RON2 inh: inactive[11.6 µM]; Cycloheximide cs: inactive; Pf growth 48h: 2.9µM; Pf growth 96h: 2.1µM

What do the screens show for `N#Cc1nc(-c2ccccc2)oc1NCC1CCCO1` (configuration not stated)?
SARS PLpro yeast: inactive; Shiga inhibitor: inactive; AMA1-RON2 inh: inactive[2.32 µM]; Cycloheximide cs: inactive; Pf growth 48h: inactive; Pf growth 96h: inactive

Results for CC(=O)C(=Cc1ccc(-c2ccccc2)cc1)C(=O)c1ccccc1 ?
AMA1-RON2 inh: inactive

How did CN(C)/C=C(\C#N)S(=O)(=O)c1ccc(Cl)cc1 do in these assays?
SARS PLpro yeast: inactive; Shiga inhibitor: inactive; AMA1-RON2 inh: inactive; Cycloheximide cs: inactive; Pf growth 48h: inactive; Pf growth 96h: inactive

How did CCOc1ccc2nc(C)cc(Nc3cccc([N+](=O)[O-])c3)c2c1 do in these assays?
SARS PLpro yeast: inactive; Shiga inhibitor: inactive; AMA1-RON2 inh: inactive; Cycloheximide cs: inactive; Pf growth 48h: 1.7µM; Pf growth 96h: 1µM

How did CC(C)(C)C(=O)Nc1ccc(-c2cnco2)cc1 do in these assays?
SARS PLpro yeast: inactive; Shiga inhibitor: 64; AMA1-RON2 inh: inactive; Cycloheximide cs: 21; Pf growth 48h: inactive; Pf growth 96h: inactive

Results for O=C(N/N=C/c1c[nH]c2ccccc12)c1ccc([N+](=O)[O-])cc1Cl ?
SARS PLpro yeast: inactive; Shiga inhibitor: inactive; AMA1-RON2 inh: inactive; Cycloheximide cs: inactive; Pf growth 48h: inactive; Pf growth 96h: inactive

How did CC1=C(/C=C/C(=C/C=C/C(C)=C/C(=O)O)c2ccc(C)cc2)C(C)(C)CCC1 do in these assays?
Shiga inhibitor: 91; Cycloheximide cs: 61

What do the screens show for `Nc1c(C(=O)NC2CCCC2)c2nc3ccccc3nc2n1CC1CCCO1` (configuration not stated)?
SARS PLpro yeast: inactive; Shiga inhibitor: inactive; AMA1-RON2 inh: inactive; Cycloheximide cs: inactive; Pf growth 48h: 10µM; Pf growth 96h: inactive

Results for CC(C)(C)C(=O)NC(=S)NNC(=O)c1sc2ccccc2c1Cl ?
SARS PLpro yeast: inactive; Shiga inhibitor: inactive; AMA1-RON2 inh: inactive; Cycloheximide cs: 47.6; Pf growth 48h: inconclusive; Pf growth 96h: inactive
